Test results published in PubChem BioAssay (NCI).
Compounds without any hit were thinned out: in the full panel of roughly 83,000, 20% have a hit.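 96-well plates, one dose, 48 hours. Percent growth reported; active if below 10.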 A number with no mark means an inactive call. Active and inactive are the calls of the source.

Key:
Experiment in all cases: NCI-60 one-dose screen, 48 h (100 = growth as untreated, 0 = no growth, -100 = all killed)
Conditions in all cases: 10 µM unless noted
[1] = system: SR leukemia
[2] = system: RPMI-8226 leukemia
[3] = system: OVCAR-8 ovarian
[4] = system: OVCAR-5 ovarian
[5] = system: OVCAR-4 ovarian
[6] = system: SK-OV-3 ovarian
[7] = system: IGROV1 ovarian
[8] = system: OVCAR-3 ovarian
[9] = system: HS 578T breast
[10] = system: NCI/ADR-RES ovarian
[11] = system: T-47D breast
[12] = system: BT-549 breast
[13] = system: MDA-MB-435 melanoma
[14] = system: SW-620 colon
[15] = system: MCF7 breast
[16] = system: HCT-116 colon
[17] = system: HCC-2998 colon
[18] = system: KM12 colon

**Q.** What does the source list for `COc1ccc(-c2nc(N3CCCC3=O)sc2Br)cc1OC`?
**A.** growth [1]: 88.9%; growth [2]: 109%; growth [3]: 103%; growth [4]: 99.2%; growth [5]: 98.2%; growth [6]: 115%; growth [7]: 113%; growth [8]: 111%; growth [9]: 100%; growth [10]: 104%; growth [11]: 89.2%; growth [12]: 93.2%; growth [13]: 93.5%; growth [14]: 102%; growth [15]: 96.9%; growth [16]: 97.4%; growth [17]: 108%; growth [18]: 92.7%

**Q.** Which growth [1] does the source give for `C=C[C@@H]1C[C@H](O)Cc2c(C)cc(C)cc2N1` here?
**A.** 82.8%

**Q.** What about the growth [2] of the same compound?
**A.** 84.7%

**Q.** And the growth [3]?
**A.** 98.5%

**Q.** What about the growth [4] of the same compound?
**A.** 89.3%

**Q.** And the growth [5]?
**A.** 108%

**Q.** What about the growth [6] of the same compound?
**A.** 106%

**Q.** What about the growth [7] of the same compound?
**A.** 109%

**Q.** What about the growth [8] of the same compound?
**A.** 112%

**Q.** And the growth [9]?
**A.** 99.9%

**Q.** What about the growth [10] of the same compound?
**A.** 97.1%

**Q.** And the growth [11]?
**A.** 103%

**Q.** And the growth [12]?
**A.** 96.4%

**Q.** What about the growth [13] of the same compound?
**A.** 99.3%

**Q.** What about the growth [14] of the same compound?
**A.** 99.9%

**Q.** What about the growth [15] of the same compound?
**A.** 93.1%

**Q.** What about the growth [16] of the same compound?
**A.** 99.9%

**Q.** What about the growth [17] of the same compound?
**A.** 94.2%

**Q.** And the growth [18]?
**A.** 105%

**Q.** How did the growth [1] turn out when `N/C(=N\C(N)=N\c1nc2ccccc2s1)c1cccc(Br)c1` was run?
**A.** 33.2%

**Q.** And the growth [2]?
**A.** 83.3%

**Q.** And the growth [3]?
**A.** 72.6%

**Q.** What about the growth [4] of the same compound?
**A.** 95.2%

**Q.** What about the growth [5] of the same compound?
**A.** 107%

**Q.** And the growth [6]?
**A.** 129%

**Q.** What about the growth [7] of the same compound?
**A.** 66.4%

**Q.** And the growth [8]?
**A.** 103%

**Q.** What about the growth [9] of the same compound?
**A.** 103%

**Q.** What about the growth [10] of the same compound?
**A.** 73.6%

**Q.** And the growth [11]?
**A.** 52.1%

**Q.** And the growth [12]?
**A.** 79.1%

**Q.** What about the growth [13] of the same compound?
**A.** 93.8%

**Q.** What about the growth [14] of the same compound?
**A.** 102%

**Q.** And the growth [15]?
**A.** 77.4%

**Q.** And the growth [16]?
**A.** 61.2%

**Q.** And the growth [17]?
**A.** 108%

**Q.** What about the growth [18] of the same compound?
**A.** 66.5%

**Q.** For `C=C(C)[C@@H]1C[C@@H]2Cc3ccc(Cl)c(C)c3N1O2`, which growth [1] is on record?
**A.** 80.2%

**Q.** And the growth [2]?
**A.** 78.6%

**Q.** What about the growth [3] of the same compound?
**A.** 107%

**Q.** What about the growth [4] of the same compound?
**A.** 79.5%

**Q.** What about the growth [5] of the same compound?
**A.** 91.7%

**Q.** What about the growth [6] of the same compound?
**A.** 99.6%

**Q.** What about the growth [7] of the same compound?
**A.** 111%

**Q.** And the growth [8]?
**A.** 105%

**Q.** What about the growth [9] of the same compound?
**A.** 97%

**Q.** What about the growth [10] of the same compound?
**A.** 94.2%

**Q.** And the growth [11]?
**A.** 89.1%

**Q.** And the growth [12]?
**A.** 101%

**Q.** And the growth [13]?
**A.** 94.4%

**Q.** What about the growth [14] of the same compound?
**A.** 106%

**Q.** And the growth [15]?
**A.** 107%

**Q.** And the growth [16]?
**A.** 95.9%

**Q.** And the growth [17]?
**A.** 90.5%

**Q.** And the growth [18]?
**A.** 104%

**Q.** How did the growth [1] turn out when `COc1cc(C2NN=C3c4ccccc4CCC32)cc(OC)c1OC` (configuration not stated) was run?
**A.** 61.1%

**Q.** What about the growth [2] of the same compound?
**A.** 5.35% (active)

**Q.** What about the growth [3] of the same compound?
**A.** 70.3%

**Q.** What about the growth [4] of the same compound?
**A.** 95.8%

**Q.** And the growth [5]?
**A.** 71.1%

**Q.** What about the growth [6] of the same compound?
**A.** 69%

**Q.** And the growth [7]?
**A.** 26.1%

**Q.** And the growth [8]?
**A.** 71.2%

**Q.** And the growth [9]?
**A.** 71.4%

**Q.** What about the growth [10] of the same compound?
**A.** 79.4%

**Q.** And the growth [11]?
**A.** 39.3%

**Q.** What about the growth [12] of the same compound?
**A.** 103%

**Q.** What about the growth [13] of the same compound?
**A.** 96.9%

**Q.** And the growth [14]?
**A.** 93.9%

**Q.** And the growth [15]?
**A.** 42.7%

**Q.** And the growth [16]?
**A.** 74.8%

**Q.** What about the growth [17] of the same compound?
**A.** 110%

**Q.** What about the growth [18] of the same compound?
**A.** 80.4%

**Q.** `COc1ccc(/C=C2\N=C(c3ccccc3)N(C(=O)c3ccccc3O)NC2=O)cc1` was tested. Which growth [1] did it give?
**A.** 64%

**Q.** What about the growth [2] of the same compound?
**A.** 46.2%

**Q.** And the growth [3]?
**A.** 109%

**Q.** What about the growth [4] of the same compound?
**A.** 98.5%

**Q.** And the growth [5]?
**A.** 105%

**Q.** And the growth [6]?
**A.** 100%

**Q.** And the growth [7]?
**A.** 98.2%

**Q.** And the growth [8]?
**A.** 118%

**Q.** And the growth [9]?
**A.** 93.8%

**Q.** And the growth [10]?
**A.** 93.1%

**Q.** And the growth [11]?
**A.** 96.6%

**Q.** What about the growth [12] of the same compound?
**A.** 92%

**Q.** And the growth [13]?
**A.** 95%

**Q.** And the growth [14]?
**A.** 100%

**Q.** What about the growth [15] of the same compound?
**A.** 92.8%

**Q.** What about the growth [16] of the same compound?
**A.** 92%

**Q.** What about the growth [17] of the same compound?
**A.** 93.7%

**Q.** And the growth [18]?
**A.** 92%

**Q.** For `COc1ccc(N=Cc2c(O)ccc3c2oc2cc(Cl)c(O)c(Cl)c23)cc1`, which growth [1] is on record?
**A.** 83%

**Q.** And the growth [2]?
**A.** 78.3%

**Q.** What about the growth [3] of the same compound?
**A.** 93.8%

**Q.** What about the growth [4] of the same compound?
**A.** 102%

**Q.** And the growth [5]?
**A.** 98.3%

**Q.** What about the growth [6] of the same compound?
**A.** 104%

**Q.** And the growth [7]?
**A.** 62.2%

**Q.** What about the growth [8] of the same compound?
**A.** 117%

**Q.** And the growth [9]?
**A.** 93.5%

**Q.** And the growth [10]?
**A.** 84.5%

**Q.** What about the growth [11] of the same compound?
**A.** 87.9%

**Q.** And the growth [12]?
**A.** 53.3%

**Q.** And the growth [13]?
**A.** 94%

**Q.** And the growth [14]?
**A.** 99.2%

**Q.** What about the growth [15] of the same compound?
**A.** 69.6%

**Q.** And the growth [16]?
**A.** 91.5%

**Q.** What about the growth [17] of the same compound?
**A.** 88.7%

**Q.** What about the growth [18] of the same compound?
**A.** 104%

**Q.** `CCNc1nc(S(=O)(=O)CC)nc2ccccc12` was tested. Which growth [1] did it give?
**A.** 84.5%

**Q.** What about the growth [2] of the same compound?
**A.** 87.5%

**Q.** What about the growth [3] of the same compound?
**A.** 99.8%

**Q.** What about the growth [4] of the same compound?
**A.** 104%

**Q.** What about the growth [5] of the same compound?
**A.** 99.7%

**Q.** And the growth [6]?
**A.** 96.6%

**Q.** What about the growth [7] of the same compound?
**A.** 104%

**Q.** What about the growth [8] of the same compound?
**A.** 98%

**Q.** What about the growth [9] of the same compound?
**A.** 93.6%

**Q.** What about the growth [10] of the same compound?
**A.** 111%

**Q.** What about the growth [11] of the same compound?
**A.** 92.4%

**Q.** And the growth [12]?
**A.** 91.2%

**Q.** What about the growth [13] of the same compound?
**A.** 81.9%

**Q.** And the growth [14]?
**A.** 106%

**Q.** What about the growth [15] of the same compound?
**A.** 95.8%

**Q.** What about the growth [16] of the same compound?
**A.** 91.7%

**Q.** And the growth [17]?
**A.** 115%

**Q.** What about the growth [18] of the same compound?
**A.** 94.9%

**Q.** With `C=C1C(=O)O[C@@H]2[C@@H]3O[C@@](C)(CC/C=C(\C)CCC[C@@H]2C)[C@H](O)C[C@@H]13` as the compound, how does the growth [1] read?
**A.** 13.7%

**Q.** And the growth [2]?
**A.** 7.48% (active)

**Q.** And the growth [3]?
**A.** 35%

**Q.** What about the growth [4] of the same compound?
**A.** 97.5%

**Q.** What about the growth [5] of the same compound?
**A.** 70.1%

**Q.** And the growth [6]?
**A.** 92%

**Q.** And the growth [7]?
**A.** 42.3%

**Q.** What about the growth [8] of the same compound?
**A.** 13.9%

**Q.** What about the growth [9] of the same compound?
**A.** 72.1%

**Q.** What about the growth [10] of the same compound?
**A.** 37.5%

**Q.** What about the growth [11] of the same compound?
**A.** 50.9%

**Q.** And the growth [12]?
**A.** 19.1%

**Q.** And the growth [13]?
**A.** 19.2%

**Q.** What about the growth [14] of the same compound?
**A.** 33.5%

**Q.** What about the growth [15] of the same compound?
**A.** 36.3%

**Q.** And the growth [16]?
**A.** -4.01% (active)

**Q.** And the growth [17]?
**A.** 97.5%

**Q.** What about the growth [18] of the same compound?
**A.** 75.8%
